From the supplement of paper PMC8975748
Structures can show the parent of a compound that is named as a salt. ± gives the standard deviation of the averaged measurements.

Tests used:
[1] = system: Saccharomyces cerevisiae BY4741 SeMeCo community; assay: mean cell size (pixel area) (pixels); higher = larger cells; details: 10 µM; 24 h; SM minimal medium
Summary of the method: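 Plates of 384 wells were acoustically predosed with drug at a final 10 µM in SM medium, and 70 µl of a Saccharomyces cerevisiae BY4741 preculture diluted from OD600 = 1.0 to OD600 = 0.3 was added for 24 h. The yeast formed a four-plasmid fluorescent community in which each plasmid complements one auxotrophy and carries a fluorescent marker. Fixed cells were imaged by automated confocal microscopy and analysed in Harmony for mean cell pixel area per well. Values are means of 3 replicates. Same SeMeCo high-content imaging drug screen: Selleck FDA-approved drugs at 10 µM, 24 h in SM medium, 384-well plates, 3 replicates.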

[2] = system: Saccharomyces cerevisiae BY4741 SeMeCo community; assay: z-score of prototroph abundance vs DMSO median; higher = larger share of this subpopulation than in DMSO controls; details: 10 µM; 24 h; SM minimal medium; subpopulation (auxotrophy): Prototroph
Summary of the method: (§1)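 Automated confocal microscopy of paraformaldehyde-fixed cells was used to follow a Saccharomyces cerevisiae BY4741 community carrying four plasmids, each restoring one auxotrophy and encoding a distinct fluorescent protein. The community was pre-grown overnight to OD600 1.0, diluted to 0.3, and added at 70 µl to 384-well plates acoustically predosed with library drugs (10 µM final) for 24 h of growth in minimal SM medium. Single-auxotroph fluorescent strains set thresholds and autofluorescence correction, and each subpopulation's abundance was scored as a z-score against the vehicle-well median.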

[3] = system: Saccharomyces cerevisiae BY4741 SeMeCo community; assay: z-score of subpopulation abundance vs DMSO median, subpopulation auxotrophic for M; higher = larger share of this subpopulation than in DMSO controls; details: 10 µM; 24 h; SM minimal medium; subpopulation (auxotrophy): M
Summary of the method: as §1

[4] = system: Saccharomyces cerevisiae BY4741 SeMeCo community; assay: z-score of subpopulation abundance vs DMSO median, subpopulation auxotrophic for L; higher = larger share of this subpopulation than in DMSO controls; details: 10 µM; 24 h; SM minimal medium; subpopulation (auxotrophy): L
Summary of the method: as §1

[5] = system: Saccharomyces cerevisiae BY4741 SeMeCo community; assay: z-score of subpopulation abundance vs DMSO median, subpopulation auxotrophic for LU; higher = larger share of this subpopulation than in DMSO controls; details: 10 µM; 24 h; SM minimal medium; subpopulation (auxotrophy): LU
Summary of the method: as §1

[6] = system: Saccharomyces cerevisiae BY4741 SeMeCo community; assay: z-score of subpopulation abundance vs DMSO median, subpopulation auxotrophic for LM; higher = larger share of this subpopulation than in DMSO controls; details: 10 µM; 24 h; SM minimal medium; subpopulation (auxotrophy): LM
Summary of the method: as §1

[7] = system: Saccharomyces cerevisiae BY4741 SeMeCo community; assay: z-score of subpopulation abundance vs DMSO median, subpopulation auxotrophic for HM; higher = larger share of this subpopulation than in DMSO controls; details: 10 µM; 24 h; SM minimal medium; subpopulation (auxotrophy): HM
Summary of the method: as §1

[8] = system: Saccharomyces cerevisiae BY4741 SeMeCo community; assay: z-score of subpopulation abundance vs DMSO median, subpopulation auxotrophic for HL; higher = larger share of this subpopulation than in DMSO controls; details: 10 µM; 24 h; SM minimal medium; subpopulation (auxotrophy): HL
Summary of the method: as §1

[9] = system: Saccharomyces cerevisiae BY4741 SeMeCo community; assay: z-score of subpopulation abundance vs DMSO median, subpopulation auxotrophic for HLU; higher = larger share of this subpopulation than in DMSO controls; details: 10 µM; 24 h; SM minimal medium; subpopulation (auxotrophy): HLU
Summary of the method: as §1

[10] = system: Saccharomyces cerevisiae BY4741 SeMeCo community; assay: z-score of subpopulation abundance vs DMSO median, subpopulation auxotrophic for HUM; higher = larger share of this subpopulation than in DMSO controls; details: 10 µM; 24 h; SM minimal medium; subpopulation (auxotrophy): HUM
Summary of the method: as §1

[11] = system: Saccharomyces cerevisiae BY4741 SeMeCo community; assay: z-score of subpopulation abundance vs DMSO median, subpopulation auxotrophic for LUM; higher = larger share of this subpopulation than in DMSO controls; details: 10 µM; 24 h; SM minimal medium; subpopulation (auxotrophy): LUM
Summary of the method: as §1

[12] = system: Saccharomyces cerevisiae BY4741 SeMeCo community; assay: z-score of subpopulation abundance vs DMSO median, subpopulation auxotrophic for HLUM; higher = larger share of this subpopulation than in DMSO controls; details: 10 µM; 24 h; SM minimal medium; subpopulation (auxotrophy): HLUM
Summary of the method: as §1

[13] = system: Saccharomyces cerevisiae BY4741 SeMeCo community; assay: z-score of subpopulation abundance vs DMSO median, subpopulation auxotrophic for U; higher = larger share of this subpopulation than in DMSO controls; details: 10 µM; 24 h; SM minimal medium; subpopulation (auxotrophy): U
Summary of the method: as §1

[14] = system: Saccharomyces cerevisiae BY4741 SeMeCo community; assay: z-score of subpopulation abundance vs DMSO median, subpopulation auxotrophic for H; higher = larger share of this subpopulation than in DMSO controls; details: 10 µM; 24 h; SM minimal medium; subpopulation (auxotrophy): H
Summary of the method: as §1

[15] = system: Saccharomyces cerevisiae BY4741 SeMeCo community; assay: z-score of subpopulation abundance vs DMSO median, subpopulation auxotrophic for HU; higher = larger share of this subpopulation than in DMSO controls; details: 10 µM; 24 h; SM minimal medium; subpopulation (auxotrophy): HU
Summary of the method: as §1

[16] = system: Saccharomyces cerevisiae BY4741 SeMeCo community; assay: z-score of subpopulation abundance vs DMSO median, subpopulation auxotrophic for UM; higher = larger share of this subpopulation than in DMSO controls; details: 10 µM; 24 h; SM minimal medium; subpopulation (auxotrophy): UM
Summary of the method: as §1

[17] = system: Saccharomyces cerevisiae BY4741 SeMeCo community; assay: z-score of subpopulation abundance vs DMSO median, subpopulation auxotrophic for HLM; higher = larger share of this subpopulation than in DMSO controls; details: 10 µM; 24 h; SM minimal medium; subpopulation (auxotrophy): HLM
Summary of the method: as §1

Compound	mean cell size [1]	z-score of prototroph abundance [2]	z-score of subpopulation abundance [3]	z-score of subpopulation abundance [4]	z-score of subpopulation abundance [5]	z-score of subpopulation abundance [6]	z-score of subpopulation abundance [7]	z-score of subpopulation abundance [8]	z-score of subpopulation abundance [9]	z-score of subpopulation abundance [10]	z-score of subpopulation abundance [11]	z-score of subpopulation abundance [12]	z-score of subpopulation abundance [13]	z-score of subpopulation abundance [14]	z-score of subpopulation abundance [15]	z-score of subpopulation abundance [16]	z-score of subpopulation abundance [17]
CCCN[C@H]1CCc2nc(N)sc2C1 [Pramipexole]	12.3 ± 0.16	-0.22	-0.13	-0.15	0.21	-0.62	0.07	0.63	0.75	0.71	0.35	0.18	–	–	–	–	–
CCC(=O)c1c(O)cc(O)cc1O [Flopropione]	–	0.7	0.69	-0.09	-0.57	0.21	0.19	-0.4	-0.08	–	-0.46	-0.26	-0.13	0.18	1.06	0.25	0.03
CN(C)CCOc1ccc(/C(=C(/CCCl)c2ccccc2)c2ccccc2)cc1 [Toremifene Citrate]	12.1 ± 0.2	-1.18	-0.37	0.06	0.34	0.69	0.66	1.37	1.1	0.27	0.81	-0.23	0.79	2.17	2.51	0.54	–
CCCN(CCc1cccs1)[C@H]1CCc2c(O)cccc2C1 [Rotigotine]	12.6 ± 0.31	0.61	0.93	0.33	-0.93	1.22	1.47	0.46	-0.16	-0.69	-0.27	-0.54	-1.74	-0.04	-1.03	-1.79	–
O=C1NCC2(CCN(CCc3ccccc3)CC2)O1 [Fenspiride HCl]	12.6 ± 0.16	-0.38	0.25	-0.18	-0.49	-0.15	-0.15	–	1.03	-0.64	-0.59	1.16	0.18	-0.41	-0.8	0.21	–
CCN(CC)CCOC(=O)c1ccc(N)cc1 [Procaine]	12.2 ± 0.13	0.34	-1.12	-0.42	0.48	-0.46	-0.99	-0.79	-1.15	0.39	0.13	-0.71	1.32	-0.4	0.81	0.14	–
COc1cccc2c1C(=O)c1c(O)c3c(c(O)c1C2=O)C[C@@](O)(C(C)=O)C[C@@H]3O[C@H]1C[C@H](N)[C@H](O)[C@H](C)O1 [Daunorubicin HCl]	12.78 ± 0.043	-0.6	-4.78	-1.28	3.27	-1.4	-3.07	–	4.11	1.29	1.18	5.15	4.14	0.44	4.21	0.35	–
